From PubChem BioAssay (NCI)
Compounds without any hit were thinned out: in the full panel of roughly 83,000, 20% have a hit.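 In brief: 96-well plates, 48 h treatment, single concentration, percent growth endpoint.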 The source made the active and inactive calls. The calls were made as follows: active = growth percent below 10; inactive = the rest.

Tests used:
Assay in all cases: NCI-60 one-dose screen, 48 h (100 = growth as untreated, 0 = no growth, -100 = all killed)
Conditions in all cases: 10 µM unless noted
NCI-H23 lung = tested on: NCI-H23 lung
NCI-H226 lung = tested on: NCI-H226 lung
NCI-H322M lung = tested on: NCI-H322M lung
HOP-62 NSCLC = tested on: HOP-62 NSCLC
HOP-92 NSCLC = tested on: HOP-92 NSCLC
NCI-H522 lung = tested on: NCI-H522 lung
A549/ATCC NSCLC = tested on: A549/ATCC NSCLC
786-0 renal = tested on: 786-0 renal
COLO 205 colon = tested on: COLO 205 colon

Measured: growth

NS(=O)(=O)c1ccc(-n2nc(C(=O)N/N=C\c3ccc(F)cc3)cc2-c2ccc(Br)cc2)cc1
inactive: NCI-H23 lung 83.9% | NCI-H226 lung 81.9% | NCI-H322M lung 94.3% | HOP-62 NSCLC 65.3% | HOP-92 NSCLC 67.8% | NCI-H522 lung 54.2% | A549/ATCC NSCLC 74.3% | 786-0 renal 106% | COLO 205 colon 83.1%

C=C(C)[C@@H]1CC[C@]2(N=C=O)CC[C@]3(C)[C@H](CC[C@@H]4[C@@]5(C)Cc6c([nH]c7ccccc67)C(C)(C)[C@@H]5CC[C@]43C)[C@@H]12
inactive: NCI-H23 lung 98% | NCI-H226 lung 90.5% | NCI-H322M lung 88.4% | HOP-62 NSCLC 89% | HOP-92 NSCLC 66.2% | NCI-H522 lung 53.4% | A549/ATCC NSCLC 73.5% | 786-0 renal 66.7% | COLO 205 colon 65.6%

COc1ccc(OC)c(/C=C/c2nnc(Nc3ccccc3)o2)c1
inactive: NCI-H23 lung 97.3% | NCI-H226 lung 89.7% | NCI-H322M lung 99.6% | HOP-62 NSCLC 106% | HOP-92 NSCLC 62.5% | NCI-H522 lung 82.3% | A549/ATCC NSCLC 96.5% | 786-0 renal 87.4% | COLO 205 colon 129%

O=C(CCN1C(=O)/C(=C/c2ccc(O)cc2)SC1=S)Nc1ccc(Cl)cc1
inactive: NCI-H23 lung 91.3% | NCI-H226 lung 97.8% | NCI-H322M lung 82.6% | HOP-62 NSCLC 84.8% | HOP-92 NSCLC 85.9% | NCI-H522 lung 19.9% | A549/ATCC NSCLC 92.1% | 786-0 renal 99.7% | COLO 205 colon 120%

COc1cccc2c(=O)c3c(sc12)c(NCCCN)nc1ccccc13
active: COLO 205 colon -24.6%
inactive: NCI-H23 lung 59.7% | NCI-H226 lung 63.4% | NCI-H322M lung 64.4% | HOP-62 NSCLC 53.2% | HOP-92 NSCLC 45.7% | NCI-H522 lung 56.5% | A549/ATCC NSCLC 36.3% | 786-0 renal 68.2%

COc1nc2ccccc2cc1-c1nc2c(cnn2-c2ccc(Br)cc2)c(=O)[nH]1
inactive: NCI-H23 lung 25.2% | NCI-H226 lung 39.7% | NCI-H322M lung 36.5% | HOP-62 NSCLC 24.4% | HOP-92 NSCLC 39% | A549/ATCC NSCLC 39.9% | 786-0 renal 15.5%
active: NCI-H522 lung 2.63% | COLO 205 colon -50.2%

CCOC(=O)c1cn2ncnc(Oc3ccc(NC(=O)NCCN(C)C)c(Cl)c3)c2c1C
inactive: NCI-H23 lung 75.5% | NCI-H226 lung 93.2% | NCI-H322M lung 90.5% | HOP-62 NSCLC 95.3% | HOP-92 NSCLC 44.8% | NCI-H522 lung 87.9% | A549/ATCC NSCLC 92.4% | 786-0 renal 76.1% | COLO 205 colon 55.9%

COc1ccc(CN2c3ccccc3Sc3ccccc32)c(F)c1
inactive: NCI-H23 lung 50.5% | NCI-H226 lung 56.1% | NCI-H322M lung 44.7% | HOP-62 NSCLC 26.6% | HOP-92 NSCLC 33.2% | A549/ATCC NSCLC 34.1% | 786-0 renal 42.2% | COLO 205 colon 11.7%
active: NCI-H522 lung -12%

CNCCCNc1nc2ccccc2c2c(=O)c3cc(F)ccc3sc12
active: COLO 205 colon -47.8%
inactive: NCI-H23 lung 70.1% | NCI-H226 lung 81.7% | NCI-H322M lung 55.9% | HOP-62 NSCLC 47.9% | HOP-92 NSCLC 28.9% | NCI-H522 lung 24.8% | A549/ATCC NSCLC 37.9% | 786-0 renal 61.5%

Cc1cccc2c3c(sc12)C(c1ccc(Cl)cc1)C(C#N)=C(/N=C/c1ccc(Cl)cc1)O3 (centres undefined)
active: COLO 205 colon 0.544%
inactive: NCI-H23 lung 27.2% | NCI-H226 lung 18% | NCI-H322M lung 49.9% | HOP-62 NSCLC 42% | HOP-92 NSCLC 96.5% | NCI-H522 lung 22.8% | A549/ATCC NSCLC 30.9% | 786-0 renal 31.9%

COc1cccc(Oc2ccccc2NC(=O)CNC(=O)c2cccc3ccccc23)c1
active: NCI-H522 lung -10.3% [5 µM] | COLO 205 colon -13.5% [5 µM]
inactive: NCI-H23 lung 31.6% [5 µM] | NCI-H226 lung 53.7% [5 µM] | NCI-H322M lung 32.6% [5 µM] | HOP-62 NSCLC 35.3% [5 µM] | HOP-92 NSCLC 31.6% [5 µM] | A549/ATCC NSCLC 26.8% [5 µM] | 786-0 renal 28.4% [5 µM]
